Activity calls are given as the source filed them.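 Rule for the calls, unless noted: active = inhibition at or above 50% at 10 µM; inactive = inhibition below 50%.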

The source of these data is PubChem BioAssay.

Test [1] can be described thus: inhibitors of TNFa-induced NFkB p65 translocation, primary screen, imaging, HUVEC, MLSMR starter and 10KST1 sets (AID 438;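 active = inhibition above 20% together with a positive visual image hit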;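 note: compound added about 3h40 before a 20 min TNFalpha stimulation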;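 for inhibition: signal is the nuclear over cytoplasmic p65 intensity ratio per well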). The conditions noted are these: HUVEC TNFa-induced p65 nuclear translocation; cell count: measured here: nuclei count (cytotoxicity indicator), at 2.08 µM; inhibition: at 2 µM, stronger effect = higher value, 0% TNFa-plus-vehicle, 100% no-TNFa wells.
Test [2] can be described thus: inhibitors of mutant huntingtin aggregation, primary screen, imaging, exon1htt(103Q)mCFP cells, high-content imaging (AID 483;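 active = visual image review flags a hit and inhibition of aggregation exceeds 20%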;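 note: compound exposure lasted 3 days before fixation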;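 for nuclei count: percent of the per-plate median nuclei count of sample wells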). The conditions noted are these: exon1htt(103Q)mCFP cell line, aggregate imaging, at 2 µM; inhibition of aggregation: stronger effect = higher value; nuclei count: measured here: cell count, toxicity.
Test [3] can be described thus: inhibitors of E-selectin induction by TNFa, primary screen, imaging, HUVEC, immunofluorescence, MLSMR starter and 10KST1 sets (AID 487;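 active = visually confirmed hit in the image check and inhibition above 20%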;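 for inhibition: signal is fraction of cell area covered by stained E-selectin grains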;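 for nuclei count: 100% = median nuclei count of all wells on the same plate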). The conditions noted are these: HUVEC TNFalpha-induced E-selectin immunofluorescence imaging, at 2 µM; inhibition: stronger effect = higher value; nuclei count: measured here: cell number, toxicity.
Test [4] deals with Voltage-gated potassium channel subunit beta-2 (Rattus norvegicus) (UniProt P62483). Briefly: KvBeta enzyme negative modulators, primary screen, biochemical, NADPH fluorescence (AID 622;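 active = fluorescence slope higher than the sample average by over 3 SD, cut at about -0.22 in these data, passing the limit was not always enough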;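 note: slope of raw intensity against log time taken from 70 to 1610 s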). The following applies: recombinant KvBeta, 4-cyanobenzaldehyde reduction, at 10 µM, stronger effect = higher value.
Chain of Voltage-gated potassium channel subunit beta-2 (Rattus norvegicus) (P62483 whole entry, looked up): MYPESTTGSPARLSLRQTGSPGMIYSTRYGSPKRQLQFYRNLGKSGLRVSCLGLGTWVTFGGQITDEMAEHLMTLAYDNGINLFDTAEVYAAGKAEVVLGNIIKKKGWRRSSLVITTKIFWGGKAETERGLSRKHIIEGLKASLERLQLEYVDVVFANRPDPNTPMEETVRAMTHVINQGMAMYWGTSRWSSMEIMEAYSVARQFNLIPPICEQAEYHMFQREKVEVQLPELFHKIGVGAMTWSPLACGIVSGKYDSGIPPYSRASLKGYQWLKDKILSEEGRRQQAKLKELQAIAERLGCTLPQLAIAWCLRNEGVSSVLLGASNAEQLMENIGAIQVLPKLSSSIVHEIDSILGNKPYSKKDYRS
Test [5] has the same target. Briefly: KvBeta positive modulators, primary screen, biochemical, NADPH fluorescence (AID 623;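 active = NADPH fluorescence slope more negative than the mean of all samples by about 3 SD, 99.7% confidence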;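 note: fluorescence intensity change per second fitted from 20 to 320 s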). The following applies: Recombinant KvBeta, NADPH fluorescence decrease slope, 10 min; at 10 µM; stronger effect = lower value.
The target of test [6] is Alpha-2C adrenergic receptor (Homo sapiens) (UniProt P18825). The test can be described thus: modulators of alpha2C/GIRK thallium flux, primary screen, cell-based, HEK293 alpha2C/GIRK1/2 (AID 624;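 active = fluorescence slope after compound addition differing from the mean of all screened samples at 99.7% confidence, in either direction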;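 note: slope of fluorescence ratio to pre-addition baseline per second over 15 to 24 s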). The following applies: thallium flux BTC fluorescence, at 10 µM, actives lie on both sides.
Chain of Alpha-2C adrenergic receptor (Homo sapiens) (P18825 whole entry, looked up): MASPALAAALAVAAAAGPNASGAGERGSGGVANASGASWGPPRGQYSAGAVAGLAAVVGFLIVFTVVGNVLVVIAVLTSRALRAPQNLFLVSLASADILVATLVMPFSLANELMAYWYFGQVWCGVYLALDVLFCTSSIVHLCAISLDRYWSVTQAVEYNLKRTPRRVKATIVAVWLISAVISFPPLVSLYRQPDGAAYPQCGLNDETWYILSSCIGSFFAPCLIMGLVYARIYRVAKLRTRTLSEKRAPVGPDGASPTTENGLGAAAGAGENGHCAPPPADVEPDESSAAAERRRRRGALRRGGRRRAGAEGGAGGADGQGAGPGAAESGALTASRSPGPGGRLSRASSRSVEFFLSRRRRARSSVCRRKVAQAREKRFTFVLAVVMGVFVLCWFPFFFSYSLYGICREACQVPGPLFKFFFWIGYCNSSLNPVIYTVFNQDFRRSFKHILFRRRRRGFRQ
Test [7] in a line: inhibitors of Sendai virus-induced IRF3 signaling, primary screen, TLR/RLR signaling modifier project, cell-based, Sendai virus stimulus, luciferase, 10K MLSCN set (AID 602276).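 Note: firefly luciferase from ISG56 promoter only with Renilla not read in this screen; 0% = Sendai virus plus DMSO and 100% = medium plus DMSO without virus.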 The following applies: HEK293 RL24 IRF3 luciferase reporter, at 10 µM, stronger effect = higher value. In general terms: In a reporter assay the amount or activity of a reporter protein is the signal.
The nature of test [8]: inhibitors of poly I:C-induced TLR3 signaling, primary screen, cell-based, poly I:C stimulus, luciferase, 10K MLSCN set (AID 602277;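 active = inhibition of the reporter signal at or above 50%; inactive = inhibition below 50%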). The conditions noted are these: HEK293-TLR3 RL24 IRF3 luciferase reporter, at 10 µM, stronger effect = higher value.

Consider `CC(NC(=O)c1ccc2c(c1)OCO2)C(c1cccs1)N1CCOCC1` (centres undefined), for which the cell count in test [1] is 462. Also, the inhibition (commonly the drop in the measured response relative to a control, in per cent) in test [1] was -6.6% (inactive); in test [3] it was -29.4% (inactive); in test [7], 12.6% (inactive); in test [8], 15.4% (inactive). The inhibition of aggregation in test [2] is 17.3% (inactive). Further, the results for the nuclei count in test [2] and in test [3] were 113% and 115%, respectively. Further, in test [4], the fluorescence slope was -0.618 (inactive). The NADPH fluorescence slope in test [5] was 2.3e-05 (inactive). In test [6], the slope is 0.00632 (inactive).
Turning to `CC1(C)OC(=O)N(c2cccnc2)C1(C)O` (centres undefined), the cell count in test [1] was determined as 597. For the same compound, the inhibition in test [1] is 8.1% (inactive); in test [3], 41.8% (inactive); in test [7] it was 13.3% (inactive); in test [8], 19.9% (inactive). Also, the inhibition of aggregation in test [2] is -2.8% (inactive). The nuclei count in test [2] came out at 101%; in test [3] it was 104%. Moreover, in test [4], the fluorescence slope is -0.401 (inactive). Also, the NADPH fluorescence slope in test [5] was -2.3e-05 (inactive). In test [6], the slope is 0.00628 (inactive).
On to `Cc1cc(C(=O)Cn2cncn2)c(C)n1CCc1ccc(F)cc1`, for which, in test [1], the cell count worked out at 453. Further, the inhibition is -2.5% (inactive) in test [1], -92.9% (inactive) in test [3], 0.317% (inactive) in test [7] and 16.3% (inactive) in test [8]. Also, the inhibition of aggregation in test [2] is 0.8% (inactive). Moreover, the nuclei count worked out at 91.7% in test [2] and 98.5% in test [3]. For the same compound, the fluorescence slope in test [4] was -0.48 (inactive). The NADPH fluorescence slope in test [5] was -4e-05 (inactive). Further, the slope in test [6] was 0.00641 (inactive).
For `Cc1nc(NC2=NCN(CCN3CCOCC3)CN2)nc2c(C)cccc12`, the cell count in test [1] amounted to 417. In addition, the inhibition was 4.5% (inactive) in test [1], -24.5% (inactive) in test [3], 23.8% (inactive) in test [7] and 41.1% (inactive) in test [8]. The inhibition of aggregation in test [2] was -1.2% (inactive). In addition, the results for the nuclei count in test [2] and in test [3] were 72.4% and 108%, respectively. Also, the fluorescence slope in test [4] is -0.419 (inactive). In test [5], the NADPH fluorescence slope was -3.7e-05 (inactive). Further, in test [6], the slope was 0.00391 (inactive).
With `Cn1c(SCC(=O)c2ccc(-c3ccccc3)cc2)nnc1-c1ccco1`, the cell count in test [1] amounted to 248. The inhibition in test [1] is 4.3% (inactive); in test [3], -7.1% (inactive); in test [7], 3.76% (inactive); in test [8], 1.41% (inactive). The inhibition of aggregation in test [2] is 5.3% (inactive). Also, the nuclei count in test [2] turned out to be 67.6%; in test [3], 118%. The fluorescence slope in test [4] was -0.516 (inactive). Besides, in test [5], the NADPH fluorescence slope was -5.4e-05 (inactive). Moreover, the slope in test [6] was 0.0027 (inactive).
For the compound `N#CC1=C(N)OC2=C(CCC/C2=C/c2ccoc2)C1c1ccoc1` (centres undefined), in test [1], the cell count is 413. In addition, the inhibition was -5.2% (inactive) in test [1], -137% (inactive) in test [3], -7.37% (inactive) in test [7] and -9.08% (inactive) in test [8]. The inhibition of aggregation in test [2] was -17.9% (inactive). Moreover, the nuclei count is 113% in test [2] and 115% in test [3]. Moreover, in test [4], the fluorescence slope is -0.313 (inactive). In addition, the NADPH fluorescence slope in test [5] is -5.7e-05 (inactive). For the same compound, the slope in test [6] was 0.00619 (inactive).
With `CC(C)CCNC(=O)C(c1ccco1)N(CC1CCCO1)C(=O)Cn1nnc2ccccc21` (centres undefined), the cell count in test [1] was determined as 393. Also, the inhibition in test [1] is 10.3% (inactive); in test [3], -72.5% (inactive); in test [7], 8.01% (inactive); in test [8] it was 16.4% (inactive). Moreover, the inhibition of aggregation in test [2] was 5.4% (inactive). Further, the nuclei count in test [2] was determined as 104%; in test [3] it was 103%. For the same compound, the fluorescence slope in test [4] is -0.612 (inactive). Besides, the NADPH fluorescence slope in test [5] was -4.6e-05 (inactive). In addition, the slope in test [6] was 0.00382 (inactive).
As to `CCC(C)NC(=O)CCNS(=O)(=O)c1ccc(Br)cc1` (centres undefined), the cell count in test [1] came to 605. Moreover, the inhibition in test [1] is -17% (inactive); in test [3], -109% (inactive); in test [7] it was 3.69% (inactive); in test [8], 33% (inactive). Also, the inhibition of aggregation in test [2] is 17.5% (inactive). Moreover, the values for the nuclei count in test [2] and in test [3] were 66.3% and 118%, respectively. The fluorescence slope in test [4] was -0.325 (inactive). In addition, the NADPH fluorescence slope in test [5] was 6.7e-06 (inactive). The slope in test [6] is 0.00362 (inactive).
On to `CCOC(=O)c1cc(-c2ccco2)nc2c1c(C)nn2CCC#N`, for which the cell count in test [1] stood at 590. The inhibition is -10.8% (inactive) in test [1], -15.3% (inactive) in test [3], -22.4% (inactive) in test [7] and -3.59% (inactive) in test [8]. Besides, the inhibition of aggregation in test [2] was -3.4% (inactive). Moreover, the nuclei count in test [2] was found to be 103%; in test [3], 146%. For the same compound, the fluorescence slope in test [4] is -0.214 (active). Besides, the NADPH fluorescence slope in test [5] is 2.1e-05 (inactive). For the same compound, the slope in test [6] is 0.00625 (inactive).
Take `c1ccc(Cn2nnnc2CN2CCCC2)cc1`: the cell count in test [1] was determined as 433. Moreover, the inhibition in test [1] was -9.4% (inactive); in test [3], -38.6% (inactive); in test [7] it was 14.5% (inactive); in test [8] it was 19.4% (inactive). Further, the inhibition of aggregation in test [2] was 2.6% (inactive). The figures for the nuclei count in test [2] and in test [3] were 100% and 94%, respectively. In addition, the fluorescence slope in test [4] is -0.499 (inactive). The NADPH fluorescence slope in test [5] was -2.2e-05 (inactive). Moreover, the slope in test [6] was 0.00601 (inactive).
Take `O=C(COC(=O)CCc1c[nH]c2ccccc12)NC1CCS(=O)(=O)C1` (centres undefined): the cell count in test [1] came to 473. Further, the inhibition in test [1] is 4.7% (inactive); in test [3], -70.8% (inactive); in test [7], 4.42% (inactive); in test [8], -2.03% (inactive). Besides, the inhibition of aggregation in test [2] is -7.7% (inactive). Moreover, the nuclei count in test [2] is 101%; in test [3], 113%. Moreover, the fluorescence slope in test [4] is -0.57 (inactive). The NADPH fluorescence slope in test [5] was -1.6e-05 (inactive). Also, the slope in test [6] was 0.00772 (inactive).
Consider `CCOC(=O)CSc1nc2ccccc2n1CC(=O)N1CCN(c2ccccc2)CC1`, for which the cell count in test [1] was 436. For the same compound, the inhibition in test [1] is 14.9% (inactive); in test [3] it was 50.8% (inactive); in test [7], -4.03% (inactive); in test [8] it was 1.41% (inactive). Also, in test [2], the inhibition of aggregation was 7.6% (inactive). Also, the values for the nuclei count in test [2] and in test [3] were 98% and 99.5%, respectively. In addition, the fluorescence slope in test [4] was -0.569 (inactive). Further, in test [5], the NADPH fluorescence slope is 2.2e-05 (inactive). Moreover, the slope in test [6] is 0.00504 (inactive).
As to `CCOC(=O)c1sc(NC(=O)COC(=O)Cn2cnc3ccccc32)c(C(=O)OCC)c1C`, in test [1], the cell count is 398. In addition, the inhibition was 4.3% (inactive) in test [1], -109% (inactive) in test [3], 13.7% (inactive) in test [7] and -7.45% (inactive) in test [8]. The inhibition of aggregation in test [2] was 2.6% (inactive). Moreover, the figures for the nuclei count in test [2] and in test [3] were 90.6% and 115%, respectively. For the same compound, in test [4], the fluorescence slope was -0.613 (inactive). Also, the NADPH fluorescence slope in test [5] is -3e-05 (inactive). In test [6], the slope was 0.00913 (inactive).
On to `CC(=O)N(c1ccc(Br)cc1)C1C=CS(=O)(=O)C1` (centres undefined), for which, in test [1], the cell count was determined as 476. For the same compound, the inhibition was 3.9% (inactive) in test [1], -13.7% (inactive) in test [3], 13.8% (inactive) in test [7] and 30% (inactive) in test [8]. The inhibition of aggregation in test [2] is 25.9% (inactive). Moreover, the results for the nuclei count in test [2] and in test [3] were 49.7% and 102%, respectively. Further, the fluorescence slope in test [4] is -0.551 (inactive). Also, the NADPH fluorescence slope in test [5] was -4.3e-05 (inactive). Moreover, the slope in test [6] was 0.00701 (inactive).
